# Source: PubChem BioAssay (NCI)
# About 83,000 compounds went through this panel and 20% of them were active in at least one assay; those are over-represented in the sample as a whole.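 A percent growth of 40 corresponds to 60% growth inhibition; 0 means no net growth; -100 means all cells died. Active threshold: below 10.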 Unmarked numbers belong to inactive results. The source made the active and inactive calls.
# Tested on: MDA-MB-468 breast
# Experiment: NCI-60 one-dose screen, 48 h (100 = growth as untreated, 0 = no growth, -100 = all killed)
# Conditions: 10 µM unless noted
row,Structure (SMILES),growth
1,COc1cc(C(=O)/C=C/c2c(-c3cccs3)nc3sc(C)cn23)cc(OC)c1OC,-4.34% (active)
2,COC(=O)C(N)CSC(c1ccccc1)(c1ccccc1)c1ccccc1 (stereo not given),11.5%
3,COc1cc(/C=C/C(=O)c2ccc(NC(=O)CSc3nnc(-c4ccc5nc(-c6ccccc6)[nH]c5c4)o3)cc2)cc(OC)c1OC,94.9%
4,O=C(Oc1cccc2ccccc12)c1ccccc1C(=O)c1ccccc1,103%
5,Fc1ccc(Nc2ccc3c(OCCCN4CCOCC4)cccc3n2)cc1F,46.3%
6,CSC1=N/C(=C\c2cccc(OCc3ccc(Cl)cc3)c2)C(=O)N1,68.6%
7,CCN(CC)CCCCNc1ccc(NCCCCN(CC)CC)c2c1C(=O)c1ccccc1C2=O,106%
8,Cc1cc(N2CCC(N3CCCC3)CC2)nc(/N=C(\N)Nc2ccc(Cl)c(Cl)c2)n1,-81.4% (active)
9,CN1CCN(CCCn2c3c(sc4ncccc43)c(=O)n3nnc(-c4ccccc4)c23)CC1,98.6%
10,N#Cc1ccccc1OCC(=O)Nc1nc2c(s1)COc1ccccc1-2,98.7%
11,COc1cccc(N2CCN(c3ncnc4cc[nH]c34)CC2)c1,18.8%
12,Cc1cc2c3ccc(C)[n+](C)c3ccc2n1C,19.1%
13,CC1=C(C#N)C(=O)NC(C)C1 (stereo not given),108%
14,O=S(=O)(CCN1CCOCC1)Nc1cc(-c2ccc3ncnc(Nc4ccc(F)c(Cl)c4)c3c2)cnc1Cl,-34.4% (active)
15,C=C1c2nc3ccccc3n2C=C(c2cccc(Cl)c2)N1Cc1ccc(OC)cc1,32%
16,COc1ccc2nc(-c3ccc(-c4noc(-c5ccc(Cl)cc5)n4)cc3)[nH]c2c1,37.5%
17,CN(CCC(=O)/C(=C\c1ccccc1)c1ccc(Cl)cc1)Cc1ccccc1,-35.2% (active)
18,COC(c1ccccc1)(c1ccccc1)c1ccccc1,113%
19,CCCCC(=O)N/N=C/c1cc(I)cc(I)c1O,69%
20,COc1cc(C)cc(-c2c(-c3cc(N4CC(O)C4)nc(-c4cccnc4)n3)cnn2C)c1,80.2%

row,Structure (SMILES),growth
1,O=C1C(Cl)=C(Cl)C(Cl)(Cl)C(Cl)C1(Cl)Cl (stereo not given),115%
2,CC(C)=CCC[C@](C)(O)[C@H]1CC[C@]2(C)[C@@H]1CC[C@@H]1[C@@]3(C)C/C(=C/c4ccc(Br)cc4)C(=O)C(C)(C)[C@@H]3CC[C@]12C,83.7%
3,CCOC(=O)c1c(Cl)c2c(n1Cc1ccccc1)-c1oncc1CCC2,56%
4,O=C(Nc1ncc(Cc2ccccc2Cl)s1)c1cccs1,33.6%
5,CSc1nc2ccc(C)cc2cc1/C=C1/C=C(c2ccccc2)NC1=O,49.1%
6,O=C1Nc2ccc(Cl)cc2/C1=N/c1nc(-c2ccc(Cl)cc2)cs1,-18% (active)
7,CC(C)(C)n1cc(-c2ccnc(NCCNS(=O)(=O)c3cccc4ccccc34)c2)c(-c2cccc(O)c2)n1,46.2%
8,COc1ccc2c(O)c(/C=C3\N=Nc4ncccc43)oc2c1C[C@H]1CCNC[C@H]1F,-39% (active)
9,COc1cc2ncnc(Nc3ccc4c(cnn4C(=O)Nc4ccccc4)c3)c2cc1OC,52%
10,Cn1ccnc1CN1CCSC(C(=O)Nc2ccccc2)C1 (stereo not given),87.8%
11,COc1ccc2c(c1)c(CC(=O)[Se]CCC#N)c(C)n2C(=O)c1ccc(Cl)cc1,-36% (active)
12,Cc1ccc(-c2csc(NC(=O)CSc3nc(N)cc(N)n3)n2)cc1,11.6%
13,O=C(NOC(=O)c1ccccc1)c1ccccc1,105%
14,CCCCCCCCCCCCCCCCCCNCc1ccc(Cl)cc1,-71.9% (active)
15,COc1cc(CO)cc2cc3ccccc3nc12,40.8%
16,CCCCN(CCCC)CCCNc1c2c(nc3ccc(Cl)cc13)CCCC2,114%
17,O=CN1N=C(c2ccc(F)cc2)CC1c1cccc(Nc2ccnc3cc(C(F)(F)F)ccc23)c1 (stereo not given),29.2%
18,O=C(COC(=O)[C@H](C[Se][Se]C[C@H](NC(=O)c1ccc(Br)cc1F)C(=O)OCC(=O)c1ccc(F)cc1)NC(=O)c1ccc(Br)cc1F)c1ccc(F)cc1,-79.5% (active)
19,COc1ccc(-c2nn(-c3cccc(Cl)c3)cc2-c2cc(-c3ccc(Br)cc3)nc(N)n2)cc1,95%
20,CC1=CC[C@@H]2C(C)(C)[C@@H](O)CC[C@@]2(C)[C@@H]1COc1ccc2ccc(=O)oc2c1,42.8%
